This is part of a sample that, as a whole, favours compounds with a hit. Of some 83,000 tested, about 20% had one in any assay.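 Note: values are percent growth. 100 is the growth of untreated cells, values between 100 and 0 indicate rising inhibition; between -100 and 0 indicates cell death.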 A number with no mark means an inactive call. Calls of active or inactive are those of the source. How the source made its calls: active means growth percent below 10; inactive means the rest.
Columns and labels:
Test in all cases: NCI-60 one-dose screen, 48 h (100 = growth as untreated, 0 = no growth, -100 = all killed)
HT29 colon = conditions: 10 µM unless noted
SNB-75 CNS = conditions: 10 µM unless noted
SNB-19 CNS = conditions: 10 µM unless noted
U251 CNS = conditions: 10 µM unless noted
PC-3 prostate = conditions: 10 µM unless noted
SK-MEL-5 melanoma = conditions: 10 µM unless noted
UACC-62 melanoma = conditions: 10 µM unless noted
LOX IMVI melanoma = conditions: 10 µM unless noted
SK-MEL-28 melanoma = conditions: 10 µM
SK-MEL-2 melanoma = conditions: 10 µM unless noted
EKVX NSCLC = conditions: 10 µM unless noted
SN12C renal = conditions: 10 µM unless noted
UO-31 renal = conditions: 10 µM unless noted
TK-10 renal = conditions: 10 µM unless noted
ACHN renal = conditions: 10 µM unless noted
CAKI-1 renal = conditions: 10 µM unless noted
CCRF-CEM leukemia = conditions: 10 µM unless noted
MOLT-4 leukemia = conditions: 10 µM unless noted
SR leukemia = conditions: 10 µM unless noted
A498 renal = conditions: 10 µM unless noted

**Q.** For `COC(=O)c1c2c(c(C)[n+]([O-])c1C)C(=O)C(NCc1ccc(F)c(F)c1)=CC2=O`, which growth (HT29 colon) is on record?
**A.** The growth was 11.6%.

**Q.** And the growth (SNB-75 CNS)?
**A.** The growth was 83.6%.

**Q.** What about the growth (SNB-19 CNS) of the same compound?
**A.** Its growth is 8.33% (active).

**Q.** And the growth (U251 CNS)?
**A.** Its growth is 2.99% (active).

**Q.** And the growth (PC-3 prostate)?
**A.** Its growth is 15.6%.

**Q.** And the growth (SK-MEL-5 melanoma)?
**A.** The growth was -97% (active).

**Q.** What about the growth (UACC-62 melanoma) of the same compound?
**A.** The growth was -15.7% (active).

**Q.** What about the growth (LOX IMVI melanoma) of the same compound?
**A.** Its growth is 5.3% (active).

**Q.** What about the growth (SK-MEL-28 melanoma) of the same compound?
**A.** Its growth is 50.2%.

**Q.** And the growth (SK-MEL-2 melanoma)?
**A.** The growth was 43.1%.

**Q.** What about the growth (EKVX NSCLC) of the same compound?
**A.** Its growth is 13%.

**Q.** And the growth (SN12C renal)?
**A.** The growth was 1.1% (active).

**Q.** And the growth (UO-31 renal)?
**A.** Its growth is 58.8%.

**Q.** And the growth (TK-10 renal)?
**A.** Its growth is 85.5%.

**Q.** What about the growth (ACHN renal) of the same compound?
**A.** Its growth is 22.1%.

**Q.** And the growth (CAKI-1 renal)?
**A.** Its growth is 43%.

**Q.** What about the growth (CCRF-CEM leukemia) of the same compound?
**A.** Its growth is 21.5%.

**Q.** What about the growth (MOLT-4 leukemia) of the same compound?
**A.** The growth was 8.41% (active).

**Q.** And the growth (SR leukemia)?
**A.** Its growth is 20.4%.

**Q.** `N#CC(C#N)=Cc1c(-c2ccccc2)[nH]c2ccccc12` was tested. Which growth (HT29 colon) did it give?
**A.** Its growth is 14.3%.

**Q.** What about the growth (SNB-75 CNS) of the same compound?
**A.** The growth was 2.62% (active).

**Q.** What about the growth (SNB-19 CNS) of the same compound?
**A.** Its growth is 37.8%.

**Q.** And the growth (U251 CNS)?
**A.** Its growth is 32.1%.

**Q.** What about the growth (PC-3 prostate) of the same compound?
**A.** Its growth is 9.36% (active).

**Q.** And the growth (SK-MEL-5 melanoma)?
**A.** The growth was 14.9%.

**Q.** And the growth (UACC-62 melanoma)?
**A.** Its growth is 32.2%.

**Q.** And the growth (LOX IMVI melanoma)?
**A.** Its growth is 48.3%.

**Q.** And the growth (SK-MEL-28 melanoma)?
**A.** Its growth is 42.7%.

**Q.** What about the growth (SK-MEL-2 melanoma) of the same compound?
**A.** Its growth is 45.7%.

**Q.** What about the growth (EKVX NSCLC) of the same compound?
**A.** The growth was 66%.

**Q.** And the growth (SN12C renal)?
**A.** The growth was 44.3%.

**Q.** And the growth (UO-31 renal)?
**A.** Its growth is 38.9%.

**Q.** And the growth (TK-10 renal)?
**A.** Its growth is 67.6%.

**Q.** What about the growth (ACHN renal) of the same compound?
**A.** Its growth is 65.5%.

**Q.** And the growth (CAKI-1 renal)?
**A.** Its growth is 38.6%.

**Q.** And the growth (A498 renal)?
**A.** Its growth is -3.79% (active).

**Q.** What about the growth (MOLT-4 leukemia) of the same compound?
**A.** Its growth is 26.9%.

**Q.** And the growth (SR leukemia)?
**A.** The growth was 32.2%.

**Q.** `O=C(/C=C/c1ccc(F)cc1)c1ccc(Nc2nc(NCCO)nc(Nc3ccc(Cl)cc3)n2)cc1` was tested. Which growth (HT29 colon) did it give?
**A.** The growth was 22.4%.

**Q.** And the growth (SNB-75 CNS)?
**A.** Its growth is 81.4%.

**Q.** And the growth (SNB-19 CNS)?
**A.** Its growth is 93.4%.

**Q.** And the growth (U251 CNS)?
**A.** The growth was 27%.

**Q.** And the growth (PC-3 prostate)?
**A.** Its growth is 68%.

**Q.** What about the growth (SK-MEL-5 melanoma) of the same compound?
**A.** The growth was 75.4%.

**Q.** And the growth (UACC-62 melanoma)?
**A.** Its growth is 74.5%.

**Q.** And the growth (LOX IMVI melanoma)?
**A.** The growth was 37.3%.

**Q.** And the growth (SK-MEL-28 melanoma)?
**A.** The growth was 86.9%.

**Q.** And the growth (SK-MEL-2 melanoma)?
**A.** The growth was 103%.

**Q.** And the growth (EKVX NSCLC)?
**A.** Its growth is 67.7%.

**Q.** What about the growth (SN12C renal) of the same compound?
**A.** Its growth is 94%.

**Q.** What about the growth (UO-31 renal) of the same compound?
**A.** Its growth is 70.7%.

**Q.** What about the growth (TK-10 renal) of the same compound?
**A.** Its growth is 93.4%.

**Q.** What about the growth (ACHN renal) of the same compound?
**A.** The growth was 70.8%.

**Q.** What about the growth (CAKI-1 renal) of the same compound?
**A.** Its growth is 73.6%.

**Q.** What about the growth (A498 renal) of the same compound?
**A.** The growth was 70.4%.

**Q.** What about the growth (CCRF-CEM leukemia) of the same compound?
**A.** Its growth is 60.5%.

**Q.** And the growth (MOLT-4 leukemia)?
**A.** The growth was 57.9%.

**Q.** And the growth (SR leukemia)?
**A.** Its growth is 25.8%.

**Q.** `O=c1c(-c2nc3ccccc3[nH]2)cc2ccccc2n1Cc1cn(Cc2ccc(N3CCOCC3)cc2)nn1` was tested. Which growth (HT29 colon) did it give?
**A.** The growth was 56.3%.

**Q.** And the growth (SNB-75 CNS)?
**A.** Its growth is 5.39% (active).

**Q.** And the growth (SNB-19 CNS)?
**A.** Its growth is 48%.

**Q.** And the growth (U251 CNS)?
**A.** The growth was 64.3%.

**Q.** And the growth (PC-3 prostate)?
**A.** Its growth is 65.9%.

**Q.** What about the growth (SK-MEL-5 melanoma) of the same compound?
**A.** The growth was 71.9%.

**Q.** And the growth (UACC-62 melanoma)?
**A.** Its growth is 79.2%.

**Q.** What about the growth (LOX IMVI melanoma) of the same compound?
**A.** Its growth is 78.7%.

**Q.** What about the growth (SK-MEL-28 melanoma) of the same compound?
**A.** The growth was 76.2%.

**Q.** What about the growth (SK-MEL-2 melanoma) of the same compound?
**A.** The growth was 86.9%.

**Q.** And the growth (EKVX NSCLC)?
**A.** Its growth is 89.7%.

**Q.** What about the growth (SN12C renal) of the same compound?
**A.** The growth was 49.7%.

**Q.** And the growth (UO-31 renal)?
**A.** The growth was 74.8%.

**Q.** What about the growth (TK-10 renal) of the same compound?
**A.** Its growth is 92.7%.

**Q.** What about the growth (ACHN renal) of the same compound?
**A.** Its growth is 35.7%.

**Q.** And the growth (CAKI-1 renal)?
**A.** The growth was 77.3%.

**Q.** And the growth (A498 renal)?
**A.** The growth was 92.4%.

**Q.** And the growth (CCRF-CEM leukemia)?
**A.** The growth was 110%.

**Q.** And the growth (MOLT-4 leukemia)?
**A.** Its growth is 99%.

**Q.** What about the growth (SR leukemia) of the same compound?
**A.** The growth was 71.7%.

**Q.** Which results are given for `COC(=O)/C(CCC=C(C)C)=C1\[C@@H](OC(C)=O)C[C@@]2(C)[C@H]1C[C@@H](O)[C@H]1[C@@]3(C)CC[C@H](NCCO)[C@@H](C)[C@@H]3CC[C@@]12C`?
**A.** growth (HT29 colon): 104%; growth (SNB-75 CNS): 100%; growth (SNB-19 CNS): 98.4%; growth (U251 CNS): 103%; growth (PC-3 prostate): 102%; growth (SK-MEL-5 melanoma): 102%; growth (UACC-62 melanoma): 98%; growth (LOX IMVI melanoma): 94.2%; growth (SK-MEL-28 melanoma): 106%; growth (SK-MEL-2 melanoma): 109%; growth (EKVX NSCLC): 99.6%; growth (SN12C renal): 105%; growth (UO-31 renal): 78.9%; growth (TK-10 renal): 115%; growth (ACHN renal): 97.3%; growth (CAKI-1 renal): 91%; growth (A498 renal): 101%; growth (CCRF-CEM leukemia): 101%; growth (MOLT-4 leukemia): 96.7%; growth (SR leukemia): 98.3%

**Q.** What does the source list for `CC1(O)COCCCCOc2c(CN)cccc2NC(=O)c2nc(cnc2N)-c2ccc(cc2)S(=O)(=O)C(C)(C)C1` (stereo not drawn)?
**A.** growth (HT29 colon): 1.64% (active); growth (SNB-75 CNS): -60.3% (active); growth (SNB-19 CNS): -55.9% (active); growth (U251 CNS): -74.9% (active); growth (PC-3 prostate): 14%; growth (SK-MEL-5 melanoma): -94.9% (active); growth (UACC-62 melanoma): -90.8% (active); growth (LOX IMVI melanoma): -86.3% (active); growth (SK-MEL-28 melanoma): -87.8% (active); growth (SK-MEL-2 melanoma): -32.6% (active); growth (EKVX NSCLC): -58% (active); growth (SN12C renal): -81.1% (active); growth (UO-31 renal): -97.5% (active); growth (TK-10 renal): -36.2% (active); growth (ACHN renal): -99.2% (active); growth (CAKI-1 renal): 39.4%; growth (A498 renal): -34.4% (active); growth (CCRF-CEM leukemia): 5.36% (active); growth (MOLT-4 leukemia): -15.6% (active); growth (SR leukemia): 8.92% (active)

**Q.** With `O=C(/C=C/c1ccc(Cl)cc1)c1ccc(Nc2nc(NCCO)nc(N3CCOCC3)n2)cc1` as the compound, how does the growth (HT29 colon) read?
**A.** Its growth is 42.2%.

**Q.** And the growth (SNB-75 CNS)?
**A.** Its growth is 64.6%.

**Q.** What about the growth (SNB-19 CNS) of the same compound?
**A.** Its growth is 91.9%.

**Q.** What about the growth (U251 CNS) of the same compound?
**A.** Its growth is 46.1%.

**Q.** And the growth (PC-3 prostate)?
**A.** The growth was 77.1%.

**Q.** What about the growth (SK-MEL-5 melanoma) of the same compound?
**A.** The growth was 79.4%.

**Q.** What about the growth (UACC-62 melanoma) of the same compound?
**A.** The growth was 69%.

**Q.** And the growth (LOX IMVI melanoma)?
**A.** Its growth is 68%.

**Q.** And the growth (SK-MEL-28 melanoma)?
**A.** Its growth is 94.7%.

**Q.** What about the growth (SK-MEL-2 melanoma) of the same compound?
**A.** Its growth is 109%.

**Q.** And the growth (EKVX NSCLC)?
**A.** Its growth is 94%.

**Q.** And the growth (SN12C renal)?
**A.** Its growth is 88.4%.

**Q.** What about the growth (UO-31 renal) of the same compound?
**A.** Its growth is 56%.

**Q.** And the growth (TK-10 renal)?
**A.** Its growth is 111%.

**Q.** And the growth (ACHN renal)?
**A.** Its growth is 82.5%.

**Q.** What about the growth (CAKI-1 renal) of the same compound?
**A.** The growth was 77.6%.

**Q.** What about the growth (A498 renal) of the same compound?
**A.** The growth was 92.6%.

**Q.** And the growth (CCRF-CEM leukemia)?
**A.** The growth was 82.8%.

**Q.** What about the growth (MOLT-4 leukemia) of the same compound?
**A.** Its growth is 71.3%.

**Q.** And the growth (SR leukemia)?
**A.** The growth was 19.8%.
